Potency and affinity values are given separately. Inconclusive results are not listed. Active and inactive are the calls of the source.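 How the source made its calls: active means samples whose fitted half-maximal inhibition concentration is no more than ten times the top valid dose tested; inconclusive means flat response between -70 and -30, or invalid curve fit; inactive means flat within 30 of zero, potency above limit, or signal rising.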
Target: Trypsin (Sus scrofa) (UniProt P00761)
Test: trypsin protease activity blockade – biochemical, quenched peptide fluorescence, cherry-pick, selectivity assay for Rce1 protease inhibitor project, dose response (AID 488789);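 further: more negative means stronger trypsin inhibition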
Conditions: porcine trypsin, quenched peptide cleavage fluorescence; series mostly up to 10 µM

Chain of Trypsin (Sus scrofa) (P00761 whole entry, looked up): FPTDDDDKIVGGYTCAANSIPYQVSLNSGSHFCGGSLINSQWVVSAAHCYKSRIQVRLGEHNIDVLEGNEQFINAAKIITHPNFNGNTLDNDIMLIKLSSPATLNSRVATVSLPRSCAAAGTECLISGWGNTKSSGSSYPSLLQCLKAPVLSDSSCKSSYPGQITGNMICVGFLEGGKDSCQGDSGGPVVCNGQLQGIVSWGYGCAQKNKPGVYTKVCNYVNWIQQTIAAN

outcome, inactive:
O=S(=O)(c1ccccc1)c1nc(-c2ccco2)oc1N1CCCCC1, COc1ccccc1NC(=O)Cc1nnc(SCC(=O)Nc2nccs2)n1C, CN1C(=O)/C(=C/c2cccc(Cl)c2)Sc2ccc(C(=O)N3CCOCC3)cc21, Cc1ccc(SCc2c(C(=O)N/N=C/c3ccccc3)nnn2-c2nonc2N)cc1, Cc1cc2cc(C#N)c(NCCNC(=S)NCCCN3CCOCC3)nc2cc1C, NC(=O)CSC1=Nc2ccccc2C2=NC(c3ccccc3)C(=O)N12 (stereo not drawn), Cc1ccc(C(=O)c2c3ccc(C(F)(F)F)cc3[n+]([O-])n2CCCC(N)=O)cc1, CCN(Cc1ccccc1)c1ccc(/C=N/N=C(N)N)cc1, O=C(NCC1CC1)c1cc(-c2ccccc2)nn1CC1CC(c2cccc([N+](=O)[O-])c2)=NO1 (stereo not drawn), Cc1cccc(N2CCc3c2nc2ccc(Br)cc2c3N)c1, C=C(C)C1(O)OC(=O)C=C1OC (stereo not drawn), COc1ccc(C(CNC(=O)COc2cc(C)c(Cl)c(C)c2)N2CCCCC2)cc1 (stereo not drawn), COc1cccc(/C=N/NC(=O)c2nnn(-c3nonc3N)c2C(C)C)c1OCc1ccc(F)cc1, Cc1cccc(N2C(=O)c3cccc4c(N5CCCCC5)c([N+](=O)[O-])cc(c34)C2=O)c1C, Nc1c(Cl)cc(C2=NCCn3nc4cc(C(F)(F)F)ccc4c32)cc1Cl, CN1CCN(Cc2c(C(=O)N/N=C/c3cccc(Br)c3)nnn2-c2nonc2N)CC1, CCN(CC)CCN(C(=O)c1ccc2ccccc2c1)c1nc2cc3c(cc2s1)OCO3, CC(C)N1CCN(Cc2ccc(OCc3ccccc3)cc2)CC1CCO (stereo not drawn), CCN(CC)CCN(C(=O)c1cc2ccccc2cc1OC)c1nc2ccc(F)cc2s1, O=C(Nc1cc(S(=O)(=O)N2CCOCC2)ccc1N1CCCC1)c1cnccn1, O=C1CCN(Cc2ccccc2)CCN1[C@H](CSc1ccccc1)Cc1ccccc1, CCSCCOC(=O)C1=C(C)NC(=O)NC1c1ccccc1 (stereo not drawn), CCOc1ccccc1CNC(=O)c1cc2occc2n1C, CC(=O)c1c(C)oc2ccc(NS(=O)(=O)c3ccc(C(=O)O)cc3)cc12, COCc1cc(C)n(CC(=O)NCc2ccccc2)c(=O)c1C#N, CCC(COC)NC(=O)CCc1nnc(Cc2cccc(C(F)(F)F)c2)o1 (stereo not drawn), Cc1cccc(NC(=O)c2cc(S(=O)(=O)N3CCCCC3)c[nH]2)c1C, O=C(CCNC(=O)N1CC(=O)Nc2ccccc21)NCCc1cccc(F)c1, COC(C/C=C/[C@@H](O)[C@H](C)OCc1ccccc1)OC, COc1cc(OC)cc(-c2ncc3ccccn23)c1, COc1ccccc1-n1c(-c2ccccc2)c[nH]c1=S, CCCN(CCC)CCNC(=O)c1cc2c(-c3ccccc3F)nn(C)c2s1, CC(=O)OCC(=O)[C@@]12OC3(CCCC3)O[C@@H]1C[C@H]1[C@@H]3CCC4=CC(=O)C=C[C@]4(C)[C@@]3(F)[C@@H](O)C[C@@]12C, CCOc1cc(CNC2CCCC2)ccc1OCc1ccccc1Cl, CCOC(=O)c1cc2c(=O)[nH]ccc2nc1C, O=C(Nc1ccc(S(=O)(=O)Nc2ccccc2)cc1)C1COc2ccccc2O1 (stereo not drawn), Cc1cc(C(=O)N[C@H](c2ccccc2)[C@@]2(C)C[C@@H]2[C@@H](C)C(=O)Nc2ccc3ccccc3c2)n(C)n1, Cc1cc(C)n2nc(CC(=O)NNC(=O)c3ccc(N(C)C)cc3)nc2n1

Reference: PubChem BioAssay AID488789 (Broad Institute, 2010)
